# About 83,000 compounds went through this panel and 20% of them were active in at least one assay; those are over-represented in the sample as a whole.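 Percent growth is the endpoint: 0 to 100 indicates growth inhibition (40 means 60% inhibition), 0 means no net growth, and negative values indicate cell death.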 Activity calls are given as the source filed them. How the source made its calls: active means growth percent below 10; inactive means the rest.
# Tested on: MDA-MB-468 breast
# Assay: NCI-60 one-dose screen, 48 h (100 = growth as untreated, 0 = no growth, -100 = all killed)
# Settings: 10 µM unless noted
row,SMILES,growth
1,CC(Nc1ncnc2ccc(-c3cnc(N)nc3)cc12)c1ccccc1 (stereo not given),-28.6% (active)
2,C=C(C)[C@@H]1CC[C@]2(C)[C@H](CC[C@@H]3[C@H]4[C@H]5OC[C@@]4(CCC5(C)C)CC[C@]32C)[C@@]1(C)CCCN,-68.2% (active)
3,O=C(Nc1ccc2c(c1)OCO2)C(=O)c1c[nH]c2cc(F)ccc12,74.5% (inactive)
4,CCn1c(C)nc([N+](=O)[O-])c1Sc1nc(N)nc2nc[nH]c12,-11.2% (active)
5,CCN1CCN(c2cc(C(=O)Nc3cccc(Nc4ccc5c(OC)cccc5n4)c3)cc(C(F)(F)F)c2)CC1,23.8% (inactive)
6,CCCn1c2cc(OCc3cn(-c4ccc(Cl)cc4)nn3)ccc2c2ccnc(C)c21,38.9% (inactive)
7,COC(=O)C(Cc1ccccc1)NS(=O)(=O)/N=C1\NC(=O)NC1=C(Cl)Cl (stereo not given),16.3% (inactive)
8,CN1CCN(CCCn2c(=O)c3sc4ncccc4c3n3nnc(-c4ccccc4)c23)CC1,-62% (active)
9,CC/C(=C\c1ccc(N(C)C)cc1)c1ccncc1,-12.7% (active)
10,O=C(CCc1nnc2sc(OCc3ccccc3)nn12)c1nc2ccc([N+](=O)[O-])cc2[nH]1,109% (inactive)
11,N#C/C(=C\c1ccc(-c2ccccc2F)o1)c1nc(-c2ccco2)cs1,-11% (active)
12,COc1ccc(/C=N/NC(=O)c2ccc(-n3cc(-c4ccccc4)nn3)cc2)cc1OC,101% (inactive)
13,CCCCCCCCCCCCC[N+](C)(C)Cc1ccccc1,-25.3% (active)
14,O=c1c2ccccc2nc2n1Cc1nc3ccccc3c(=O)n1C2,90.6% (inactive)
15,CC[C@@H](C)/C=C(C)/C=C/C(O)=C1\C(=O)N[C@@H](Cc2ccc(OC(=O)[C@@](OC)(c3ccccc3)C(F)(F)F)cc2)C1=O,110% (inactive)
16,COc1ccc(-c2cc(-c3ccc(Cl)cc3)nc(SCCCCCCC(=O)NO)n2)cc1,12.7% (inactive)
17,CNS(=O)(=O)Oc1ccc(-c2ccc3occc3c2)cc1,91.7% (inactive)
18,COc1ccc(/C=C\c2cc(OC)c(OC)c(OC)c2)cc1OC(=O)c1cccc(Cn2cc(CCOC(=O)c3cccc(Cn4nnc5c4C(=O)c4ccccc4C5=O)c3)nn2)c1,5.62% (active)
19,C/C=C(/C)C(=O)OC1C=C(CO)C(=O)C(OC(=O)C2(C)OC2C)C1C(C)C (stereo not given),-66.8% (active)
20,Oc1c(C(Nc2ccccn2)c2cccc(Oc3ccccc3)c2)ccc2cccnc12 (stereo not given),-79.2% (active)

row,SMILES,growth
1,Cc1nccc2c3ccc(OCc4cn(-c5ccc(Br)cc5)nn4)cc3n(CCCc3ccccc3)c12,108% (inactive)
2,CCOC(=O)c1cnc2c(C)cccc2c1Nc1ccc(C(C)=O)cc1,-71.2% (active)
3,COc1ccc(C(=O)Nc2cccc(C3CC(=O)c4c(cc(OC)c(OC)c4OC)O3)c2)cc1 (stereo not given),-2.79% (active)
4,O=C1NC(=O)C(=Cc2cn(Cc3ccccn3)c3ccccc23)C(=O)N1,-51.2% (active)
5,CCC1(c2ccccc2)Oc2ccccc2-n2c(C#N)c3ccccc3c2C1=O (stereo not given),104% (inactive)
6,COc1ccc(CCN2CC=Cn3c2nc2ccccc2c3=O)cc1,-0.686% (active)
7,N#CCCN1C/C(=C/c2ccc(Cl)cc2)C(=O)/C(=C/c2ccc(Cl)cc2)C1,-66.5% (active)
8,COc1ccc(OC)c(Nc2nc3nonc3nc2Nc2cccc(Br)c2)c1,0.0908% (active)
9,CN(C)c1nc(N)c(N=O)c(N)n1,114% (inactive)
10,Nc1nc(N)c2c(n1)NC(c1ccc(Cl)cc1)C1CCc3ccccc3C1=N2 (stereo not given),18.6% (inactive)
11,CC(C)N1C(=O)/C(=C2\SC(=S)N(C(C)C)C2=O)SC1=S,97.1% (inactive)
12,CCN(CC)C(=S)SC(SC(=S)N(CC)CC)C(=O)c1nnn(-c2ccc([N+](=O)[O-])cc2)c1C,102% (inactive)
13,COc1cc2c(cc1O)[C@@]1(C)[C@H](c3ccccc3Br)OC(=O)N1CC2,61.1% (inactive)
14,COc1ccc(-c2[nH]ncc2-c2cc(OC)c(OC)c(OC)c2)cc1,-4.91% (active)
15,COc1ccc(NC2=C(Cl)C(=O)C(C)=C(C)C2=O)cc1,-38.4% (active)
16,CC(C)C1=C[C@@]23CC[C@@H]4[C@](C)(CCC[C@@]4(C)C(=O)N4CCCNCC4)[C@H]2C[C@@H]1[C@H]1C(=O)CCC(=O)[C@H]13,101% (inactive)
17,CC(C)(C)n1cc(-c2ccnc(NCCCNS(=O)(=O)c3ccc(F)cc3)c2)c(-c2cccc(F)c2)n1,53.2% (inactive)
18,CC(CNc1nc(Nc2ccc(Cl)c(Cl)c2)nc(C(Cl)(Cl)Cl)n1)N(C)C (stereo not given),-43.3% (active)
19,O=C1Nc2c(ccc(Cl)c2Cl)/C1=C\c1cc(C(F)(F)F)cc(C(F)(F)F)c1,7.18% (active)
20,S=c1nn[nH]c2ccccc12,117% (inactive)

# Reference: PubChem BioAssay (NCI)
